Rin1 Abl inh: inhibitors of human Rin1-Abl protein interaction; TR-FRET Rin1/Abl binding, biochemical; inhibition, % at 7.35 µM; hit rate 0.4% among 360,000; AID 588664; in the data active = inhibition above about 5%, passing the limit was not always enough
MBD2 DNA inh: inhibitors of human MBD2 binding to methylated oligonucleotide | AID 686964 | TR-FRET | Q9UBB5 | hit rate 0.31% among 370,000 | inhibition, % at 4.4 µM; in the data active = inhibition above about 13%
KLK7 zymogen act: activators of human kallikrein-7 zymogen; P49862; purified proKLK7, EDANS-DABCYL substrate fluorescence; 100% is mature enzyme control, 0% vehicle; activation, % at 7 µM; hit rate 0.9% among 370,000;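 active = activation above the mean of all tested compounds plus 3 SD, computed per campaign excluding outliers beyond control limits, cut at about 13% in these data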
LEDGF integ inh: blocks HIV-1 LEDGF/p75-dependent DNA integration. TR-FRET IN-LEDGF/p75 DNA integration, Eu/Cy5. inhibition, % at 3.7 µM. hit rate 0.64% among 370,000. AID 743269;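 active = inhibition above the screen-wide mean plus 3 SD, cut at about 13% in these data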;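 note: signal is the Cy5 over europium emission ratio at 671 and 618 nm; 0% = plate median of compound wells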
Neddylation inh: inhibitors of human cullin neddylation | P61081+Q13564 | TR-FRET cullin neddylation, biochemical | calls only at 25 µM | hit rate 0.58% among 360,000 | AID 651699; in the data active = inhibition above about 36%
Target sequence (P61081 whole entry, looked up): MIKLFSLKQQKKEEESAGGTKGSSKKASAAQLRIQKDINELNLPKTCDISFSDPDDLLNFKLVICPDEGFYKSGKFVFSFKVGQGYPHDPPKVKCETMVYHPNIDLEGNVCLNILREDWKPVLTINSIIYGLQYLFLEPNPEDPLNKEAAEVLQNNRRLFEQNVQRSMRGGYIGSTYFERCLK
Target sequence (Q13564 whole entry, looked up): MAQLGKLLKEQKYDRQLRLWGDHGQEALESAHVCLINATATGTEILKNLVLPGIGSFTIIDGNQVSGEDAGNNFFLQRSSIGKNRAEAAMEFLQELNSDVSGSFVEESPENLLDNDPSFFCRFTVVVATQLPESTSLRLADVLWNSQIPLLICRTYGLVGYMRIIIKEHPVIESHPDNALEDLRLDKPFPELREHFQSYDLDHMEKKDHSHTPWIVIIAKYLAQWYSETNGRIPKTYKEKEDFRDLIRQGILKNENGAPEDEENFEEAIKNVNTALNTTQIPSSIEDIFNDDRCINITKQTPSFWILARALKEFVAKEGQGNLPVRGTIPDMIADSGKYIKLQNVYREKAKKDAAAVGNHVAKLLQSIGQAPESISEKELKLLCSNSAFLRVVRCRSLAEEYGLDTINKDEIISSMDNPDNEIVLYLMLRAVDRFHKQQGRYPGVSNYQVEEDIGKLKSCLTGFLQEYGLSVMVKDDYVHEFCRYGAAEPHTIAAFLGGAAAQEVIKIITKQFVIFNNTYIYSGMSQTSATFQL
UHRF1 binding: human UHRF1 methylated DNA binding inhibitors. Q96T88. UHRF1 binding to methylated oligo, TR-FRET. AID 687016. inhibition, % at 4.4 µM. hit rate 0.75% among 370,000; in the data active = inhibition above about 21%;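 note: UHRF1 SRA domain binding a hemimethylated CpG hairpin DNA probe; 0% = median of test compound wells and 100% = reference inhibitor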
* = called active by the depositor; i = inactive; / = no result shown; + = active, no number. Shown are actives, neighbours in structure and some others; about 3.1% of the full set was active somewhere.

SMILES | Rin1 Abl inh | MBD2 DNA inh | KLK7 zymogen act | LEDGF integ inh | Neddylation inh | UHRF1 binding
Cc1ccc(C(=O)NCC(=O)O)o1 | 0 | 1 | -1 | 52* | i | 0
O=C(Cn1cnc2c(NCc3ccccc3)ncnc21)NCc1ccc2[nH]ccc2c1 | -2 | 6 | -1 | -1 | i | 24*
CCN(CC)CCNC(=O)c1cc2c(=O)n(C)c3ccccc3c2n1C | 0 | -2 | 2 | 3 | + | 11
Cc1cc(C)c(C)c(S(=O)(=O)Nc2ccccc2C(=O)NCCCn2ccnc2)c1C | 3 | 3 | 0 | 2 | + | 2
CCN(CC)CCNS(=O)(=O)c1ccc(Cl)cc1 | 0 | 5 | 1 | -5 | i | 8
C[C@H](CO)N1C[C@H](C)[C@H](CN(C)Cc2ccc(Oc3ccccc3)cc2)Oc2cc(Br)ccc2S1(=O)=O | 0 | 0 | 1 | -7 | i | 0
C=CCCC1CN(Cc2ccc(OC)cc2)S(=O)(=O)c2c(NCc3cc(OC)c(OC)c(OC)c3)cccc2O1 (stereo not drawn) | / | 5 | -5 | -3 | / | 17
CC(=O)c1ccc(OCc2cc([N+](=O)[O-])cc3c2OCOC3)cc1 | 2 | -2 | 0 | 4 | i | 23*
COc1ccc(N2CCN(S(=O)(=O)CC34CCC(CC3=O)C4(C)C)CC2)cc1 (stereo not drawn) | 1 | 5 | 0 | -6 | i | 5
Oc1ccc(Br)cc1C=Nc1ccc2c3c(cccc13)CC2 | -2 | -9 | -20 | 1 | + | -6
C=CCN(CC#Cc1ccc(C)cc1)Cc1ccc(OC)cc1OC | / | 0 | -1 | -1 | / | 1
Cc1ccnc2nc(C(=O)Nc3ccc4c(c3)OCO4)nn12 | -3 | 10 | 0 | 2 | i | 23*
Cc1ccn2c(Cc3ccccc3)c(-c3ccc(F)cc3)nc2c1 | 1 | 8 | -2 | -3 | i | 21*
Nc1nc(-c2ccccc2)nc2sc3c(c12)CCCC3 | 0 | 7 | 1 | -1 | / | 6
Cc1cccc(NC(=O)CCS(=O)(=O)c2cc3c(cc2Cl)NC(=O)CO3)c1 | -1 | -4 | 0 | 0 | i | -1
CC(OC(=O)C1=NN(c2ccccc2)C(=O)CC1)C(=O)NC1CCCCC1C (stereo not drawn) | 5 | 1 | 0 | 3 | i | 48*
CC(C)c1ccc(NC(=S)NN2CCOCC2)cc1 | -2 | 7 | 0 | 3 | i | 3
CCOC(=O)Cn1cc(CN2C(C(=O)OC)CN(Cc3ccc(OC)cc3)CCS2(=O)=O)nn1 (stereo not drawn) | / | 6 | 0 | 2 | / | 80*
CC(C)(Oc1ccc(Cl)cc1)C(=O)Nc1ncccn1 | 5 | 13 | 0 | 3 | i | 22*
Cc1ccc(C)c(NC(=O)CN2C(=O)NC(C)(c3ccc4c(c3)OCCO4)C2=O)c1 (stereo not drawn) | 5 | -5 | 0 | -1 | i | 70*
O=S(=O)(c1ccc2nc(Nc3ccccc3)ccc2c1)N1CCCCC1 | 2 | 11 | -1 | -2 | i | 23*
CC(=O)N1N=C(c2ccco2)CC1c1ccc(Cl)o1 (stereo not drawn) | -1 | 6 | 0 | 11 | i | 33*
O=C(CCCN1C(=O)/C(=C\c2cccs2)SC1=S)Nc1ccc(O)cc1C(=O)O | -1 | 0 | 0 | 6 | i | -5
Nc1cc(S(=O)(=O)O)cc([N+](=O)[O-])c1O | 2 | 10 | 0 | 44* | i | 81*
Cc1c(Cl)cnc(NC(=O)COC(=O)/C=C/c2ccco2)c1Cl | 3 | 1 | 0 | 7 | i | 8
SMILES | Rin1 Abl inh | MBD2 DNA inh | KLK7 zymogen act | LEDGF integ inh | Neddylation inh | UHRF1 binding
O=C(O)c1cc(-c2c[nH]c3ccccc23)nc2ccc3ccccc3c12 | -2 | 1 | 1 | 1 | / | 21*
Cc1cccc(Nc2ccc([N+](=O)[O-])cc2C(=O)O)c1 | 0 | 5 | 0 | 8 | i | 23*
Cc1cccc(Nc2nc(-c3sc(C)nc3C)cs2)c1 | -1 | 5 | 0 | 1 | i | 25*
O=C(Oc1c(CN2CCOCC2)cc(Cl)c2cccnc12)c1ccccc1F | 1 | 13 | 0 | -4 | i | 22*
Clc1ccc(-n2cnc3c(Cl)ncnc32)cc1Cl | -1 | 5 | 0 | 3 | i | -1
COc1ccc(N(C(=O)CNC(=O)c2ccco2)C(C(=O)NC2CCCC2)c2ccco2)cc1 (stereo not drawn) | 2 | 4 | -1 | 2 | i | 1
Cc1cc(C(=O)COC(=O)c2cccnc2Cl)c(C)n1C | 0 | -5 | 0 | 35* | i | 0
CCOc1ccc(-c2cc(CCCC(=O)NCc3ccco3)no2)cc1 | -2 | 2 | -1 | 0 | i | 1
Nc1ccc(C23CC4CC(CC(CO)(C4)C2)C3)cc1 | -1 | 2 | 0 | 0 | i | -4
Cc1nc(NC(=O)COC(=O)[C@@H](NC(=O)c2ccco2)C(C)C)c(Cl)cc1Cl | 0 | -3 | 0 | -8 | i | 42*
CCCN(CCC)c1nc(NC2CCN(C(=O)OCC)CC2)nc(OC)n1 | -1 | 3 | 0 | -1 | i | 2
S=C(NC1CCCCC1)N1CCN(Cc2ccccc2)CC1 | -4 | 5 | 0 | -2 | i | 21*
Cc1ccc(S(=O)(=O)NCC(=O)OCC(=O)Nc2cccc(S(=O)(=O)N3CCOCC3)c2)cc1 | 0 | -2 | -1 | 27* | i | 0
O=C(Nc1ccccc1C(F)(F)F)NC1(C(=O)N2CCOCC2)CCCCC1 | 4 | 16* | 0 | 25* | i | 34*
O=C1NC[C@H](CCCCN2C[C@H](Cc3ccccc3)N(CCc3ccc(O)cc3)C(=O)C2=O)N(CCC2CCCCC2)C1=O | / | -5 | 1 | 2 | i | 0
CN(C)c1ccc(-c2nc3cnccn3c2Nc2ccc3c(c2)OCCO3)cc1 | -4 | 4 | 1 | -7 | + | -1
COCCCNC(=O)c1csc([C@H]2C[C@H](O)[C@@H](CO)O2)n1 | 1 | 5 | 0 | -2 | i | -1
CC(=O)CCC(=O)NC1CCCc2c1cnn2-c1ccc(C(C)(C)C)cc1 (stereo not drawn) | 0 | 1 | 0 | -4 | i | 34*
CC1CCN(Cc2nnc(-c3cccc(Br)c3)o2)CC1 | 1 | 3 | 0 | -7 | i | 0
COc1ccc(NC(=O)Cn2nnc(C(=O)Nc3ccc(F)c(Cl)c3)c2N)cc1OC | 4 | 0 | 0 | 1 | i | 2
Cc1ccc(Cc2c(C(C)(C)C)nc3ccc(Br)cn23)cc1 | 1 | 7 | 0 | 2 | i | 23*
O=C(Nc1ccc(F)cc1)Nc1c(-c2ccc(C(F)(F)F)cc2)nc2ncccn12 | / | 3 | 5 | -2 | / | 3
C/C(=N\Nc1ccc(Cl)c(C(=O)O)c1)c1ccc[nH]1 | -1 | 5 | 1 | 7 | i | 23*

Compound activity: PubChem BioAssay, several laboratories
